# From PMC13083723 (Patterns, 2026)
# About 190 (3.5%) of roughly 5,400 compounds showed an effect of 50% or more. Many of the other results were omitted from the sample, so strong results are more common in it than they were. Positions of bridges follow the written chain, without caps; N, C: chain ends. Non-standard residues stand in square brackets, D forms with d. Residues, ends and D or L forms follow the SMILES beside them. *: point of attachment. X1 = CCC(C)C(N)C1=NC(C(=O)*)CS1; dOrn = NCCC[C@@H](N)C(=O)O
# Test system: Vero-E6
# Experiment: primary screen, phospholipidosis by LipidTOX staining; higher = more effect of the substance
# Conditions: 10 µM
# Procedure, shortened: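 Drug-induced phospholipidosis detected with HCS LipidTOX Red reagent in Vero-E6 cells. Compounds tested at 10 μM, with amiodarone (10 μM) as positive control and DMSO (0.1 v/v %) as vehicle.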
row,SMILES,result_ITMP [%]
1,CN[C@@H]1C(OC2[C@H](O[C@H]3[C@H](O)[C@@H](O)[C@H](NC(=N)N)[C@@H](O)[C@@H]3NC(=N)N)OC(C)[C@]2(O)CO)OC(CO)C(O)C1O (stereo partly shown),-3.92
2,CCCCCCCC/C=C\CCCCCCCC(=O)N[C@@H](CO)Cc1ccc(O)cc1,-1.63
3,C=CC(=O)N1CCC(Oc2cc3c(Nc4ccc(Cl)c(Cl)c4F)ncnc3cc2OC)CC1,35.1
4,CCN(CC)CCCN(c1ccccc1)C1Cc2ccccc2C1,51.9
5,CCCN1C[C@@H](NS(=O)(=O)N(CC)CC)C[C@@H]2Cc3c(O)cccc3C[C@H]21,0.96
6,C[C@@H]([C@H](O)c1ccc(O)cc1)N1CCC(Cc2ccccc2)CC1.C[C@H]([C@@H](O)c1ccc(O)cc1)N1CCC(Cc2ccccc2)CC1,8.99
7,Cc1c(N)nc([C@H](CC(N)=O)NC[C@@H](N)C(N)=O)nc1C(=O)N[C@H](C(=O)N[C@@H](C)[C@H](O)[C@@H](C)C(=O)N[C@@H](C(=O)NCCc1nc(-c2nc(C(=O)NCCC[S+](C)C)cs2)cs1)[C@@H](C)O)C(O[C@H]1O[C@H](CO)[C@H](O)[C@@H](O)[C@H]1O[C@H]1O[C@H](CO)[C@@H](O)[C@H](OC(N)=O)[C@@H]1O)c1c[nH]cn1 (stereo partly shown),7.07
8,Cc1ccc(Cl)c(Nc2ccccc2C(=O)[O-])c1Cl,-2.49
9,Cc1cc(CN)cc(C)c1NC(=O)c1ccc(-c2cc(Cl)ccc2Cl)o1,36.2
10,COc1ccc2c(C)nc(Nc3nc(=O)c(C)c(C)[nH]3)nc2c1,0.3
11,Cc1c(Cl)cccc1S(=O)(=O)Nc1nc(NCCc2ccccc2)nc2c1CN(Cc1ccccc1)CC2,-0.11
12,C=C1/C(=C\C=C2/CCC[C@]3(C)[C@@H]([C@H](C)CCCC(O)(C(F)(F)F)C(F)(F)F)CC[C@@H]23)C[C@@H](O)C[C@@H]1O,0.82
13,O[C@@H]1CO[C@H]2[C@@H]1OC[C@@H]2O,-0.79
14,O=C([O-])c1ccccc1Nc1cc(Cl)ccc1C(=O)[O-],-3.54
15,C[C@H](/C=C/[C@H](C)C(C)(C)O)[C@H]1CC[C@H]2/C(=C/C=C3C[C@@H](O)C[C@H](O)C3)CCC[C@]12C,-0.26
16,CCCC[C@H](NC(C)=O)C(=O)N[C@H]1CC(=O)NCCCC[C@@H](C(=O)O)NC(=O)[C@H](Cc2c[nH]c3ccccc23)NC(=O)[C@H](CCCNC(=N)N)NC(=O)[C@@H](Cc2ccccc2)NC(=O)[C@H](Cc2cnc[nH]2)NC1=O,-3.41
17,C[C@@H]1C[C@H]2[C@@H]3CCC4=CC(=O)C=C[C@]4(C)[C@@]3(Cl)[C@@H](O)C[C@]2(C)[C@@]1(O)C(=O)CCl,0.3
18,CN(C)CCCN1c2ccccc2Sc2ccc(Cl)cc21,104
19,C/N=C(/NS(=O)(=O)c1ccc(Cl)cc1)N1CC(c2ccccc2)C(c2ccc(Cl)cc2)=N1 (racemic),-1.59
20,CC1(C)CC[C@]2(C(=O)O)CC[C@]3(C)[C@H](C(=O)C=C4[C@@]5(C)C=C(C#N)C(=O)C(C)(C)[C@@H]5CC[C@]43C)[C@@H]2C1,-1.94
21,NC1C[C@H]1c1ccccc1 (stereo partly shown),-1.26
22,c1ccc(CC(c2ccccc2)N2CCCCC2)cc1 (racemic),6.03
23,CCCCN(CCCC)CC(O)c1cc(Cl)cc2c1-c1ccc(Cl)cc1/C2=C/c1ccc(Cl)cc1 (stereo not shown),-0.63
24,NC(=O)c1cc[n+](CC2=C(C(=O)[O-])N3C(=O)[C@@H](NC(=O)[C@@H](c4ccccc4)S(=O)(=O)[O-])[C@H]3SC2)cc1,4.59
25,C=C1/C(=C/C=C2\CCC[C@]3(C)[C@@H]([C@H](C)/C=C/[C@@H](C)C(C)C)CC[C@@H]23)C[C@@H](O)C[C@@H]1O,-2.6
26,CCc1oc2ccccc2c1C(=O)c1ccc(OCC(=O)O)cc1,-9.49
27,Cc1cc(CN2CCN(c3c(Br)cnc4[nH]c(-c5ccc(N6CCN(C)CC6)cc5)nc34)CC2)no1,-0.42

row,SMILES,result_ITMP [%]
1,C[C@@H](O)[C@H]1C(=O)N2C(C(=O)[O-])=C(S[C@@H]3CN[C@H](C(=O)Nc4cccc(C(=O)O)c4)C3)[C@H](C)[C@H]12,-0.24
2,c1cc(Nc2cc(C3CC3)n[nH]2)nc(Nc2ccc3nc[nH]c3c2)n1,-1.4
3,CCN(CC)CCCCNc1ncc2cc(-c3cc(OC)cc(OC)c3)c(NC(=O)NC(C)(C)C)nc2n1,90.1
4,CN1CCN(CCCN2c3ccccc3Sc3ccc(C(F)(F)F)cc32)CC1,81.3
5,CCN(CCO)CCCOc1ccc2c(Nc3cc(CC(=O)Nc4cccc(F)c4)n[nH]3)ncnc2c1,-2.36
6,N[C@@H]1[C@H]2CN(c3nc4c(cc3F)c(=O)c(C(=O)O)cn4-c3ccc(F)cc3F)C[C@@H]12,0.39
7,CC(NCCC(c1ccccc1)c1ccccc1)c1ccccc1 (stereo not shown),43.7
8,CN1CCN(C(c2ccccc2)c2ccc(Cl)cc2)CC1 (stereo not shown),44.4
9,COc1ccc(Cl)c(Nc2ncnc3cc(OCC4CCN(C)CC4)c(OC)cc23)c1,9.6
10,CN1CCCCC1CCN1c2ccccc2Sc2ccc(S(C)=O)cc21 (stereo not shown),-0.95
11,Cn1nccc1Nc1nccc(-c2ccn([C@H](CO)c3ccc(Cl)c(F)c3)c(=O)c2)n1 [R4A_0003897_001 / SPE_A20830788],1.66
12,CC[C@]1(O)C[C@@H]2C[N@@](CCc3c([nH]c4ccccc34)[C@@](C(=O)OC)(c3cc4c(cc3OC)N(C=O)[C@H]3[C@@](O)(C(=O)OC)[C@H](OC(C)=O)[C@]5(CC)C=CCN6CC[C@]43[C@@H]65)C2)C1,1.05
13,CCCCc1oc2ccc(NS(C)(=O)=O)cc2c1C(=O)c1ccc(OCCCN(CCCC)CCCC)cc1,74.9
14,CCOc1ccc(-c2ccc(Cn3c(CC(C)(C)C(=O)[O-])c(SC(C)(C)C)c4cc(OCc5ccc(C)cn5)ccc43)cc2)cn1,0.09
15,CCN1CCN(Cc2ccc(Nc3ncc(F)c(-c4cc(F)c5nc(C)n(C(C)C)c5c4)n3)nc2)CC1,76.7
16,OC[C@@H](O)[C@@H](O)CO,-7.96
17,O=C(O)COc1ccc(C(=O)c2cccs2)c(Cl)c1Cl,-7.59
18,CSCC[C@H](NC(=O)[C@H](CC(C)C)NC(=O)CNC(=O)[C@H](Cc1ccccc1)NC(=O)[C@H](Cc1ccccc1)NC(=O)[C@H](CCC(N)=O)NC(=O)[C@H](CCC(N)=O)NC(=O)[C@@H]1CCCN1C(=O)[C@H](CCCCN)NC(=O)[C@@H]1CCCN1C(=O)[C@@H](N)CCCNC(=N)N)C(N)=O,-6.88
19,C[C@@H](NCCCc1cccc(C(F)(F)F)c1)c1cccc2ccccc12,61.8
20,CN(C)CCCN1c2ccccc2CCc2ccccc21,23.6
21,CC(=O)NNC(=O)N1Cc2ccccc2Oc2ccc(Cl)cc21,-0.36
22,CCOc1ccc(/N=C(/C)Nc2ccc(OCC)cc2)cc1,3.29
23,C[C@H]1[C@H](C)CC[C@]2(C(=O)O)CC[C@]3(C)C(=CC[C@@H]4[C@@]5(C)C[C@@H](O)[C@H](O)[C@@](C)(CO)[C@@H]5CC[C@]43C)[C@H]12,-2.77
24,NC(=O)OCCCc1ccccc1,-6.09
25,C[C@@H]1CCCN1CCc1cc2cc(-c3ccc(C#N)cc3)ccc2o1,66.8
26,C[C@@H]1CC2C3CCC4=CC(=O)C=C[C@]4(C)[C@@]3(F)[C@@H](O)C[C@]2(C)[C@@]1(O)C(=O)COP(=O)([O-])[O-] (stereo partly shown),-3.97
27,Clc1ccc2c(c1)N=C(N1CCNCC1)c1ccccc1N2,77.7

row,SMILES,result_ITMP [%]
1,Cc1c(N(C)CS(=O)(=O)[O-])c(=O)n(-c2ccccc2)n1C,-4.64
2,C[C@@H](O[C@H]1OCCN(Cc2nn(P(=O)(O)O)c(=O)[nH]2)[C@H]1c1ccc(F)cc1)c1cc(C(F)(F)F)cc(C(F)(F)F)c1,6.28
3,Nc1ccc(S(=O)(=O)[N-]c2cnc3ccccc3n2)cc1,-3.26
4,CCCCCCCCCCC(=O)O[C@H]1CC[C@H]2[C@@H]3CCC4=CC(=O)CC[C@]4(C)[C@H]3CC[C@]12C,0.88
5,OCCNC1CCCc2c1[nH]c1ccc(-c3ccccc3)cc21 (stereo not shown),89.4
6,CCCCOc1ccc(C(=O)Nc2ccc(F)cc2F)cc1,-8.12
7,C=CCCCCCCCCC(=O)[O-],1.9
8,CC[N+](CC)(CCNC(=O)C(=O)NCC[N+](CC)(CC)Cc1ccccc1Cl)Cc1ccccc1Cl,-0.68
9,COc1cc(N2CCC(N(C)C)CC2)ccc1Nc1ncc(Cl)c(Nc2ccccc2P(C)(C)=O)n1,51.8
10,Cc1c[nH]c(=O)n(CCCN2CCN(c3ccccc3OCC(F)(F)F)CC2)c1=O,-1.42
11,C[C@]12CCC(=O)C=C1CC[C@@H]1[C@@H]2CC[C@@]2(C)[C@H]1CC[C@]2(O)C(=O)CO,-5.73
12,Cn1ncc(Cl)c1-c1cc(C(=O)N[C@H](CN)Cc2ccc(F)c(F)c2)oc1Cl,82.6
13,Nc1nc2[nH]nnc2c(=O)[nH]1,1.34
14,CCC(C)C(N)C1=NC(C(=O)N[C@@H](CC(C)C)C(=O)N[C@H](CCC(=O)[O-])C(=O)N[C@H](C(=O)N[C@H]2CCCCNC(=O)[C@H](CC(N)=O)NC(=O)[C@@H](CC(=O)[O-])NC(=O)[C@@H](Cc3cnc[nH]3)NC(=O)[C@@H](Cc3ccccc3)NC(=O)[C@@H]([C@H](C)CC)NC(=O)[C@@H](CCCN)NC2=O)[C@@H](C)CC)CS1 (stereo partly shown) (X1-L[dE]IK[dOrn][dI][dF][dH][dD]N; lactam 4-C),-3.81
15,C[C@]12CCC(=O)C[C@@H]1CC[C@@H]1[C@@H]2CC[C@]2(C)C=CC[C@@H]12,-0.52
16,CN1C2CCC1CC(OC(c1ccccc1)c1ccc(Cl)cc1)C2 (stereo not shown),98.3
17,CNCCC=C1c2ccccc2CCc2ccccc21,64.4
18,COc1cc(C(=O)OCCCN2CCCN(CCCOC(=O)c3cc(OC)c(OC)c(OC)c3)CC2)cc(OC)c1OC,58.7
19,O=C(O)c1ccccc1-c1ccc(C(F)(F)F)cc1,-4.47
20,Cc1cccn2c(=O)c(/C=C(\C#N)c3nc4ccccc4s3)c(Oc3ccc(F)cc3)nc12,-3.48
21,Fc1ccc(C(OCCN2CCN(CCCc3ccccc3)CC2)c2ccc(F)cc2)cc1,24.8
22,CNCCCC1(c2ccccc2)OC(C)(C)c2ccccc21 (stereo not shown),29.5
23,CC(C)CCN1c2nc(Nc3cc(F)c(O)c(F)c3)ncc2N(C)C(=O)C1C (stereo not shown),17.5
24,CNC(=O)c1ccccc1Nc1cc(Nc2ccc(N3CCOCC3)cc2OC)ncc1C(F)(F)F,10.6
25,CN(C)CCCCC(=O)Nc1ccc(NC(=S)NC(=O)c2ccc(C(C)(C)C)cc2)cc1,147
